Measurements published in the supplement of paper PMC10849652.
The full data set covers some 8,800 targets. This sample favours those with a hit. About 0.5% of all pairs of compound and target were hits. A number with no mark means an inactive call.

What was measured:
Assay in all cases: log2 fold change, soluble protein after heating vs DMSO (PISA); higher = thermal stabilisation; K562 lysate, 10 uM; active = over 0.2 and 3.5 SD of the protein, either way, in both replicates (recomputed)
[1] = compound: Cc1cn(-c2cc(NC(=O)c3ccc(C)c(Nc4nccc(-c5cccnc5)n4)c3)cc(C(F)(F)F)c2)cn1 [nilotinib]
Summary of the method: (§1)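 Soluble protein was defined as the supernatant remaining after 21,000xg for 90 min, following pooling of heated aliquots and adjustment to 0.5% NP-40 at 4°C. Before that, crude K562 extract at 1 mg/mL protein in PBS pH 7.4 with 1 mM MgCl2 was treated with 10 μM compound for 30 min and heated for 3 min across 48°C-58°C. Quantification used TMTpro 16plex LC-MS/MS with channel sums equalised, and values are log-two fold changes in thermal stability relative to solvent controls from duplicates.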

[2] = compound: Cc1nc(Nc2n[nH]c3c2CN(C(=O)N[C@H](CN(C)C)c2ccccc2)C3(C)C)c2sccc2n1
Summary of the method: as §1

[3] = compound: Cc1nc(Nc2ncc(C(=O)Nc3c(C)cccc3Cl)s2)cc(N2CCN(CCO)CC2)n1 [dasatinib]
Summary of the method: as §1

[4] = compound: Cc1ncc(-c2ccnc(Nc3ccc(S(C)(=O)=O)cc3)n2)n1C(C)C
Summary of the method: as §1

[5] = compound: Cn1cc(-c2ccc3c(c2)CCN3C(=O)Cc2cccc(C(F)(F)F)c2)c2c(N)ncnc21
Summary of the method: as §1

[6] = compound: Cn1cc(CNCC2CCN(c3ncc(C(=O)NO)cn3)CC2)c2ccccc21 [quisinostat]
Summary of the method: as §1

[7] = compound: Cn1cncc1[C@@](N)(c1ccc(Cl)cc1)c1ccc2c(c1)c(-c1cccc(Cl)c1)cc(=O)n2C [tipifarnib]
Summary of the method: as §1

[8] = compound: NC(=O)Nc1cc(-c2cccc(F)c2)sc1C(=O)N[C@H]1CCCNC1
Summary of the method: as §1

[9] = compound: NC(=O)c1cnc(N[C@@H]2CCCC[C@@H]2N)nc1Nc1cccc(-n2nccn2)c1
Summary of the method: as §1

[10] = compound: NC1(c2ccc(-c3nc4ccn5c(=O)[nH]nc5c4cc3-c3ccccc3)cc2)CCC1
Summary of the method: as §1

[11] = compound: NCC(=O)Nc1ccc(-n2nc(C(F)(F)F)cc2-c2ccc3c(ccc4ccccc43)c2)cc1
Summary of the method: as §1

[12] = compound: O=C(CCCCCCC(=O)Nc1ccccc1)NO [vorinostat]
Summary of the method: as §1

[13] = compound: O=C(O)c1ccc2c(c1)nc(Nc1cccc(Cl)c1)c1ccncc12 [silmitasertib]
Summary of the method: as §1

[14] = compound: O=C1NC(=O)C(c2cnc3ccccn23)=C1c1cn2c3c(cc(F)cc13)CN(C(=O)N1CCCCC1)CC2
Summary of the method: as §1

[15] = compound: c1cn2cc(-c3ccc4cn[nH]c4c3)nc(Nc3ccc(N4CCOCC4)cc3)c2n1 [entospletinib]
Summary of the method: as §1

UniProt Q9NQW6, sequence (Q9NQW6 whole entry, looked up): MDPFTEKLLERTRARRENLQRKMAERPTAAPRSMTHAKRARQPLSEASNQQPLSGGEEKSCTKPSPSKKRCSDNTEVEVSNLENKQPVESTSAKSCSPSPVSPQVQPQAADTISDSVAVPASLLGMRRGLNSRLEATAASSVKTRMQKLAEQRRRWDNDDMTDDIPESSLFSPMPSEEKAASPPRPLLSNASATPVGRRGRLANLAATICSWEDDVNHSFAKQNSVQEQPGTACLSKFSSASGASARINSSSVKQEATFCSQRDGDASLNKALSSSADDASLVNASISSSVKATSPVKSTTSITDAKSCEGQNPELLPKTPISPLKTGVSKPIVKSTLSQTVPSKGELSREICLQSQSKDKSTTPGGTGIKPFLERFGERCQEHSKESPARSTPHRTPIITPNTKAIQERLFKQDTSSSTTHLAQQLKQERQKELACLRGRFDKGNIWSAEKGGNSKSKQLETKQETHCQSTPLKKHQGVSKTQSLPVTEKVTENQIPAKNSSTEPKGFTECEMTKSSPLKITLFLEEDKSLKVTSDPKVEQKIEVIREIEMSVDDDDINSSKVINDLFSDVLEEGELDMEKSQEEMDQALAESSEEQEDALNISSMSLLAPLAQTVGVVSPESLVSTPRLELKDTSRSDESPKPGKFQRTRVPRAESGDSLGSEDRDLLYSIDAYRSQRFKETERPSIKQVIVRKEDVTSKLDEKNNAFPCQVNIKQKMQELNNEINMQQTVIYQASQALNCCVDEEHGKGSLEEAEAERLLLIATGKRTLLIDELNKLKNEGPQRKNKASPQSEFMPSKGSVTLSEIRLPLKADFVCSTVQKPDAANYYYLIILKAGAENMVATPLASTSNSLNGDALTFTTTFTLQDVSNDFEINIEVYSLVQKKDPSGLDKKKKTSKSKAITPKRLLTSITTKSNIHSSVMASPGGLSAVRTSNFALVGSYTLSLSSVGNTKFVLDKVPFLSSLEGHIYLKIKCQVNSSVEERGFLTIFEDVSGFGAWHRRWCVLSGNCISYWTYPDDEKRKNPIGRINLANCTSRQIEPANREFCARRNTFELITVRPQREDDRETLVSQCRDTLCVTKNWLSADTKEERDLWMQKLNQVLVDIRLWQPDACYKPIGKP
UniProt P35611, sequence (P35611 whole entry, looked up): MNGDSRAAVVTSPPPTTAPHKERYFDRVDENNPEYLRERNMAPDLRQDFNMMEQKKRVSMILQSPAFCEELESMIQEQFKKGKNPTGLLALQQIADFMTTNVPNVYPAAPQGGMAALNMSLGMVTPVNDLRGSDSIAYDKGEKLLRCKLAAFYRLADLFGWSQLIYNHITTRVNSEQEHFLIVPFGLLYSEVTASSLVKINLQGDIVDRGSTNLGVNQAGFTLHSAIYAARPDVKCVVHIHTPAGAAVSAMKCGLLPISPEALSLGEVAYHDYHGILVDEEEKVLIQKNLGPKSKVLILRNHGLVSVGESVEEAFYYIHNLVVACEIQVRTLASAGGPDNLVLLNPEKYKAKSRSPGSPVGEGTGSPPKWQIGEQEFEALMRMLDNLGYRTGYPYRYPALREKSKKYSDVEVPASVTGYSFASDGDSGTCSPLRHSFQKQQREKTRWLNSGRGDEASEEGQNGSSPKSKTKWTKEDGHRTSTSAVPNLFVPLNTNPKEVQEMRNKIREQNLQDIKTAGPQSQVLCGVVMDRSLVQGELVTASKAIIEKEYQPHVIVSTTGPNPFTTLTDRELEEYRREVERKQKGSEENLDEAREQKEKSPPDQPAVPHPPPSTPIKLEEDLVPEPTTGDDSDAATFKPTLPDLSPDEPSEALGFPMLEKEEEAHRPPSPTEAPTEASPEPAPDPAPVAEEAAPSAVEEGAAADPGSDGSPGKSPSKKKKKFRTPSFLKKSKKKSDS
UniProt Q99758, sequence (Q99758 whole entry, looked up): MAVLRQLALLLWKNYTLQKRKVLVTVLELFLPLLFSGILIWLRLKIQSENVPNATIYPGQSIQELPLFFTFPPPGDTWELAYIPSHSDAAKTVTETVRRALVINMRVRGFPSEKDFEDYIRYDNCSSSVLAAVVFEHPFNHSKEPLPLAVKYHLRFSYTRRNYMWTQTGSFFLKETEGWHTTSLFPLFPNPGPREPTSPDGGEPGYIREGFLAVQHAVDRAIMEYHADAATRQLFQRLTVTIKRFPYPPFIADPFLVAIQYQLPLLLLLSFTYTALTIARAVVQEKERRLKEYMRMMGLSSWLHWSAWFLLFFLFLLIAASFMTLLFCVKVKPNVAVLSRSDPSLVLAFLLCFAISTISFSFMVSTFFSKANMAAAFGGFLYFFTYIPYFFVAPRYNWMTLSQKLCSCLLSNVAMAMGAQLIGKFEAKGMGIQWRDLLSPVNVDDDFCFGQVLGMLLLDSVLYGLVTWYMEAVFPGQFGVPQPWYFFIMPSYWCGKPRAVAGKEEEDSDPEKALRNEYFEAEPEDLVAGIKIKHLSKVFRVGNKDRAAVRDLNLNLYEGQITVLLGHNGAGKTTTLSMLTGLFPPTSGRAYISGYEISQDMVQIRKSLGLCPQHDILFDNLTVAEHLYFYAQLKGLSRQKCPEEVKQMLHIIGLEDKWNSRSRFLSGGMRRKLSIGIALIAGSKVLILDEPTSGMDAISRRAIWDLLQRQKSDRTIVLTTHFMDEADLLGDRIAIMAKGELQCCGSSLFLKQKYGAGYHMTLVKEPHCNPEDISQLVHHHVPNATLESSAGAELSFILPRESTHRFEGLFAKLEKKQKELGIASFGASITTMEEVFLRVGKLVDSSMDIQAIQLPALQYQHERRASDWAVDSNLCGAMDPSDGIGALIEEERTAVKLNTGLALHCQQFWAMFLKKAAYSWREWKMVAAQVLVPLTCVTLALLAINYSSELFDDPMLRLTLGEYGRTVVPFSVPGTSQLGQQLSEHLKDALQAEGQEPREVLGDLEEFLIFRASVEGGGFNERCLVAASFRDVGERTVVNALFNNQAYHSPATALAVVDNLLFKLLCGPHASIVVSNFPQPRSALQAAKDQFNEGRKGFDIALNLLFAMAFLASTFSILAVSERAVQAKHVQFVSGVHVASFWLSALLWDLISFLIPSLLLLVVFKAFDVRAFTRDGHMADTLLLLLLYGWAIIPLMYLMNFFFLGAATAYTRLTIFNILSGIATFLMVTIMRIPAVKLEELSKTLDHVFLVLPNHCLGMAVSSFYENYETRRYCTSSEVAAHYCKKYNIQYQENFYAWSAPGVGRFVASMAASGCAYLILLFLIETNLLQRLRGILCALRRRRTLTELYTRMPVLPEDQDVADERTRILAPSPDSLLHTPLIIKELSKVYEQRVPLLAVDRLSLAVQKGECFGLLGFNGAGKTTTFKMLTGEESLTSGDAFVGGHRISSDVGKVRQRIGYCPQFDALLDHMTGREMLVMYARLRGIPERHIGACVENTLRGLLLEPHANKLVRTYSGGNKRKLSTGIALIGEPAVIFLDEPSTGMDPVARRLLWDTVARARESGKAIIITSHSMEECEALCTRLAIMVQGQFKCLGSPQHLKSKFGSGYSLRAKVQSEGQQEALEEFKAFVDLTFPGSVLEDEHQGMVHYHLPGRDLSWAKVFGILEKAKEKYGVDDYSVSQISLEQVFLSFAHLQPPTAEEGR
UniProt Q9BT30, sequence (Q9BT30 whole entry, looked up): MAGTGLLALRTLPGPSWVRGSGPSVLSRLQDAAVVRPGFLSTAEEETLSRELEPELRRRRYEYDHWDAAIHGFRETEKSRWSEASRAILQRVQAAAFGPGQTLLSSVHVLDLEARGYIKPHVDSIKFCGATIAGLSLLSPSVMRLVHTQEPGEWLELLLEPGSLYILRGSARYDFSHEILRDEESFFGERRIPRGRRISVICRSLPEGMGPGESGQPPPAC
UniProt Q562R1, sequence (Q562R1 whole entry, looked up): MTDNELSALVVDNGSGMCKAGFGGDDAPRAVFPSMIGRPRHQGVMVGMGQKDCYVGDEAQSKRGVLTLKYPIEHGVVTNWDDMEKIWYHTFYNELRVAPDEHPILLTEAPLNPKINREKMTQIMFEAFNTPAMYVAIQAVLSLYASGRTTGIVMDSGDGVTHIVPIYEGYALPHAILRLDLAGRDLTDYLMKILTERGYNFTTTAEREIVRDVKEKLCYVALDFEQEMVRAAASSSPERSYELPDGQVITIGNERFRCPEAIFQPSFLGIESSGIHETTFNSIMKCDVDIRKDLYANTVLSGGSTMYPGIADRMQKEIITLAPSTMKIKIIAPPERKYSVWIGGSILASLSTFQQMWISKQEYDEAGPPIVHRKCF
UniProt Q9P1F3, sequence (Q9P1F3 whole entry, looked up): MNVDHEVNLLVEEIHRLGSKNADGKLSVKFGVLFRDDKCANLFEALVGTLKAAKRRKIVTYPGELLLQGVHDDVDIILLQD
UniProt Q02252, sequence (Q02252 whole entry, looked up): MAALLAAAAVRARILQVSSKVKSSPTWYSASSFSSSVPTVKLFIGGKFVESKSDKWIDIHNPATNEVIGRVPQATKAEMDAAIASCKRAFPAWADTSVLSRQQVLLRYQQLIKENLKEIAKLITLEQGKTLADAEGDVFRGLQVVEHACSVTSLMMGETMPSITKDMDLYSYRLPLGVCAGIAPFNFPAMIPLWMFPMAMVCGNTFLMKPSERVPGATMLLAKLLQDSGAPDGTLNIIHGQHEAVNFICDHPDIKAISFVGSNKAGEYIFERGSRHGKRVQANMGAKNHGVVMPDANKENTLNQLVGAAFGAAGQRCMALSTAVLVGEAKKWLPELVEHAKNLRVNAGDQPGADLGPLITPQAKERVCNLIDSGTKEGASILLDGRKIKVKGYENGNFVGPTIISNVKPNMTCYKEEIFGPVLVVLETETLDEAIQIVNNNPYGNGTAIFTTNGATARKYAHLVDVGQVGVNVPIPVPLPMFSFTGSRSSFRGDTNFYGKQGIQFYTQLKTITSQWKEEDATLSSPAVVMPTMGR

Row | Target | log2 fold change [1] | log2 fold change [2] | log2 fold change [3] | log2 fold change [4] | log2 fold change [5] | log2 fold change [6] | log2 fold change [7] | log2 fold change [8] | log2 fold change [9] | log2 fold change [10] | log2 fold change [11] | log2 fold change [12] | log2 fold change [13] | log2 fold change [14] | log2 fold change [15]
1 | AKAP11 (UniProt Q9UKA4) | -0.001 | -0.06 | -0.074 | 0.188 | 0.092 | 0.012 | 0.022 | 0.008 | 0.014 | -0.05 | -0.066 | -0.164 | 0.019 | -0.057 | 0.015
2 | ANLN (UniProt Q9NQW6) | -0.023 | 0.047 | -0.009 | -0.018 | 0.04 | -0.072 | -0.041 | 0.006 | -0.013 | 0.015 | 0.018 | -0.656 (active) | -0.011 | -0.009 | 0
3 | ALDH1A1 (UniProt P00352) | 0.036 | -0.019 | 0.306 (active) | -0.012 | -0.04 | 0.015 | 0.019 | 0.014 | -0.011 | 0.034 | -0.038 | 0.116 | -0.011 | -0.018 | 0.02
4 | ACTBL2 (UniProt Q562R1) | 0.32 | -0.036 | -0.075 | 0.139 | -0.067 | 0.184 | 0.087 | -0.03 | -0.008 | 0.006 | -0.116 | -0.154 | 0.039 | 0.019 | -0.083
5 | ALDH6A1 (UniProt Q02252) | -0.053 | 0.161 | -0.144 | -0.022 | 0.06 | -0.027 | -0.026 | 0.018 | -0.038 | -0.013 | -0.041 | -0.046 | 0.042 | 0.096 | 0.035
6 | ADD1 isoform 4 (UniProt P35611) | – | – | -0.017 | – | -0.075 | – | – | – | -0.109 | -0.274 | 0.037 | 0.237 | -0.148 | – | 0.056
7 | ABRACL (UniProt Q9P1F3) | 0.194 | 0.006 | -0.119 | -0.042 | -0.067 | 0.053 | 0.023 | -0.083 | 0.037 | -0.076 | – | -0.845 (active) | 0.111 | 0.088 | –
8 | ADK, A0A5F9ZH76 | -0.267 | 0.089 | – | 0.065 | – | – | 0.487 | – | -0.083 | – | – | – | – | – | –
9 | ABCC5 (UniProt O15440) | – | – | 0.105 | – | -0.047 | -0.003 | – | 0.035 | -0.035 | -0.015 | 0.025 | 0.042 | -0.023 | -0.028 | -0.036
10 | ANKRD30A (UniProt Q9BXX3) | -0.008 | -0.012 | 0.006 | -0.039 | -0.017 | 0.179 | 0.15 | 0.047 | 0.807 | – | – | – | – | -0.011 | -0.135
11 | ANKRD30B (UniProt Q9BXX2) | 0.061 | -0.076 | -0.061 | 0.072 | -0.015 | – | -0.065 | – | 0.059 | -0.051 | 0.228 | 0.147 | 0.047 | – | 0.025
12 | ARHGEF2 (UniProt V9GYF0) | 0.029 | -0.119 | 0.02 | -0.113 | -0.139 | – | -0.23 | – | 0.117 | – | 0.157 | – | – | – | 0.081
13 | AGPAT2 (UniProt O15120) | -0.044 | 0.046 | – | -0.037 | – | 0.006 | 0.029 | 0.018 | – | 0.02 | -0.234 | 0.104 | -0.026 | -0.052 | 0.063
14 | ANKRD44 isoform 2 (UniProt Q8N8A2) | -0.19 | -0.03 | – | -0.216 | – | – | 0 | – | -0.019 | 0.025 | 0.127 | 0.073 | 0.005 | – | -0.115
15 | ANXA2 (UniProt H0YL33) | -0.153 | 0.008 | -0.069 | 0.074 | 0.022 | 0.134 | 0.199 | -0.196 | -0.078 | 0.089 | – | -0.153 | 0.16 | 0.042 | –
16 | ALKBH7 (UniProt Q9BT30) | -0.039 | -0.04 | -0.017 | -0.452 | -0.226 | 0.006 | 0.107 | 0.044 | – | -0.099 | – | 1.23 (active) | -0.031 | 0.079 | 0.151
17 | ABCA3 (UniProt Q99758) | – | – | 0.044 | – | -0.066 | 0.08 | – | -0.092 | 0.001 | -0.019 | -0.157 | 0.087 | -0.062 | 0 | 0.28
18 | AIMP2 isoform 2 (UniProt Q13155) | – | – | – | – | – | -0.106 | – | 0.067 | 0.017 | – | – | – | – | -0.07 | –
